This is part of a sample that, as a whole, favours compounds with a hit. Of some 83,000 tested, about 20% had one in any assay.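 Treatment: one concentration, 48 hours, 96-well format. Scoring: percent growth, with anything below 10 considered active.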 A number with no mark means an inactive call. Active and inactive are the calls of the source.

This experiment concerns HL-60(TB) leukemia. Put plainly: NCI-60 one-dose screen, 48 h (100 = growth as untreated, 0 = no growth, -100 = all killed). The note with it: 10 µM unless noted.
With `CC1(C)CC[C@]23CC[C@]4(C)[C@H](CC[C@@H]5[C@@]6(C)CCCN(CO)C(C)(C)[C@@H]6CC[C@]54C)[C@H]2[C@H]1OC3`, the growth was 36.6%. `C#Cc1nc(/C=C/C(=O)c2nccn2C)cs1`: the growth was -40.3% (active). The value for `COc1ccc(C2c3sc4c(C)cccc4c3Oc3nc(CC(=O)Nc4ccccc4)[nH]c(=O)c32)cc1` (centres undefined) was 146%.

`CCOC(=O)c1c(NC(=O)c2ccccc2C(F)(F)F)sc2c1CCC(=O)C2`: the growth was 33.4%.

For `c1ccc(-c2cn3c(-c4c[nH]c5ccccc45)csc3n2)cc1`, the growth is 56%. `CCS(=O)(=O)Nc1ccc(C(=O)CC2(O)C(=O)Nc3ccccc32)cc1` (centres undefined): the growth is 102%. The value for `CCCCCc1ccc(S(=O)(=O)N(C(C)=O)c2cccc(-c3csc(N(CCN4CCN(C)CC4)C(C)=O)n3)c2)cc1` was -52.8% (active); that for `O=C(CN1CCN(c2cc(=O)n(-c3ccccc3)c3ccccc23)CC1)Nc1ccc(F)cc1` was 47.7%; that for `C=CCn1c(-c2nc3ccc(C(=C(C#N)C#N)c4ccccc4)cc3[nH]2)cc2cc(Br)ccc21` was 59.2%. With `COc1ccc2c(c1)c(-c1nnc(N)nc1-c1c[nH]c3ccc(F)cc13)cn2C`, the growth is -0.122% (active). With `NS(=O)(=O)c1ccc(CCn2c(-c3ccc(C(=O)O)cc3)nc(-c3ccccc3)c2-c2ccccc2)cc1`, the growth is 101%. In the case of `COC(=O)CNC(=O)c1cccc(-c2cc(=O)c3c(OC)c(OC)c(OC)cc3o2)c1`, the growth was 109%. The value for `C#CCOc1ccc(/C=N/Nc2nc(-c3cc(Cl)ccc3Cl)cs2)cc1` was 91%; that for `Cn1ccnc1C(=O)/C=C/c1ccc(NC(=O)Nc2ccccc2)cc1` was -16.5% (active); that for `CC(Nc1c(C#N)cnc2ccc(-c3cnc(N)nc3)cc12)c1ccccc1` (centres undefined) was 20.1%. The value for `COc1cc2c(cc1OC)C(Sc1ccc(C)cc1)c1c(nc(N)c(C#N)c1N)O2` (centres undefined) was -19% (active); that for `COc1cc(C2CC(c3ccc(Nc4nc(NCCO)nc(Nc5ccc(Cl)cc5)n4)cc3)=Nc3c(N)nc(N)nc3N2)cc(OC)c1OC` (centres undefined) was 25%; that for `Cn1cc(-c2cc3ncnc(Nc4ccc(CC(=O)Nc5nc(C(C)(C)C)cs5)cc4)c3s2)cn1` was 29.2%. With `CCC(CC)N1C(=O)/C(=c2\sc3n(c2=O)C2C(NN=3)N(CC)C(=O)N2CC)c2ccccc21` (centres undefined) the figure was -17.8% (active); with `COc1ccc(/C=C/C(=O)c2ccc(NC(=O)CSc3nnc(-c4ccc5nc(-c6ccc(Cl)cc6)[nH]c5c4)o3)cc2)cc1`, 78.6%.

On to `Clc1nc2ccccc2nc1-c1nnc(C2CCCCC2)o1`, for which the growth was 66.6%. With `C#C[C@]1(O)CC[C@H]2[C@@H]3CC=C4c5sc(Nc6ccncc6)nc5CC[C@]4(C)[C@H]3CC[C@@]21C` the figure was -24% (active).

For the compound `CCO/C=N/C1=C(C#N)C(c2ccc(OC)cc2)c2sc3c(CC)cccc3c2O1` (centres undefined), the growth is 9.99% (active). With `COc1ccc(/C(=N\N=C(N)N)c2ccc(Cl)cc2)cc1OC` the figure was 44.9%; with `COc1cc(/C=C/C(=O)c2ccc(NC(=O)CSc3nnc(-c4ccc(-c5nc6ccc(Cl)cc6[nH]5)cc4)o3)cc2)cc(OC)c1OC`, 73.6%; with `C#CCN(C)CCCOc1ccc(NC(=O)CCCCCCCCC(=O)NO)cc1Cl`, 28.6%.

Take `O=S(=O)(NCCCNc1nccc(-c2[nH]c(-c3ccccc3)nc2-c2ccc(Cl)c(O)c2)n1)c1cccc2ccccc12`: the growth was 9.79% (active). With `Cc1cc2nc3c4cc(Cl)ccc4n(CC(=O)NCCN(C)C)c3nc2cc1C` the figure was 56%. The value for `CC1(C)CC[C@]2(C(=O)N3CCOCC3)CC[C@]3(C)C(=CC[C@@H]4[C@@]5(C)C/C(=C/c6ccco6)C(=O)C(C)(C)[C@@H]5CC[C@]43C)[C@@H]2C1` was 57.2%; that for `COc1cc(-c2noc(C[C@@H](NC(=O)OCc3ccccc3)C(C)C)n2)cc(OC)c1OC` was 100%. With `C/C=C/[C@@H]1C=C[C@@H]2C[C@H](C)CC[C@H]2[C@]1(C)/C(O)=C1/C(=O)[C@H](CO)N(C)C1=O` the figure was 62.7%; with `O=C1C(SCc2ccccc2)=C(Cl)CN1c1ccc(Cl)cc1`, 44%; with `O=S(=O)(NCCCNc1nccc(-n2cnc3ccccc32)n1)c1ccc(C(F)(F)F)cc1`, 101%.

Turning to `CCCCCCNC(=O)Oc1ccc(/C(=C(/C)c2ccc(OC)cc2)c2ccc(OCCN3CCCC3)cc2)cc1`, the growth is 50.7%.

For the origin of these results see PubChem BioAssay (NCI).
